# Source: PubChem BioAssay
# Active and inactive are the calls of the source.
# Experiments:
# [1] = test system: Plasmodium falciparum Sir2 (PF13_0152, Sir2A); assay: Plasmodium falciparum Sir2A binding compounds – biochemical, small-molecule microarray, 635 nm fluorescence, primary screen (AID 1098); details: fluorescence 635 nm, higher = more signal;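 further: score merges spot fluorescence intensity with its signal-to-noise ratio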
# [2] = probe aDKK1 binding to arrayed compounds – biochemical, biotinylated probe, 635/667 nm fluorescence, primary screen (AID 1099); details: small-molecule microarray, higher = more signal;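 further: score merges 667nm spot fluorescence with signal to noise across triplicate slides; reference of the scale not given here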
# [3] = probe aCHRDL2 binding to arrayed compounds – biochemical, biotinylated probe, 635/667 nm fluorescence, primary screen (AID 1100); details: small-molecule microarray, higher = more signal
# [4] = change in splice reporter luminescence, either direction, cell-based, HEK293, spliceosome inhibition project, primary screen (AID 1101); details: HEK293 splicing luciferase reporter, 24 h, higher = more signal, called active from +8 up or from −8 down;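 further: HEK293 cells carrying a splicing-competent luciferase reporter gene; test concentration not given here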
# [5] = target: Fibroblast growth factor 10 (Homo sapiens) (UniProt O15520); assay: compounds binding fibroblast growth factor 10 – biochemical, small-molecule microarray, 635 nm fluorescence, primary screen (AID 1102); details: FGF10 binding, fluorescence 635 nm, higher = more signal
# [6] = test system: glycogen synthase kinase-3 (GSK3A per assay name; protocol says GSK3B); assay: compounds binding glycogen synthase kinase-3 – biochemical, small-molecule microarray, 635 nm fluorescence, GSK3A, primary screen (AID 1103); details: fluorescence 635 nm, higher = more signal; further: the record names both GSK3A and GSK3B
# [7] = target: Epidermal growth factor receptor (Homo sapiens) (UniProt P00533); assay: compounds binding epidermal growth factor receptor – biochemical, small-molecule microarray, 635 nm fluorescence, primary screen (AID 1104); details: EGFR binding, higher = more signal;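 further: score merges 667 nm emission intensity with spot signal to noise over triplicate slides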
# [8] = target: Follistatin-related protein 3 (Homo sapiens) (UniProt O95633); assay: compounds binding follistatin-related protein 3 – biochemical, small-molecule microarray, 635 nm fluorescence, primary screen (AID 1105); details: FSTL3 binding, higher = more signal;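 further: score merges emission near 667 nm and signal to noise per printed spot across three slides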
# [9] = target: Dickkopf-related protein 1 (Homo sapiens) (UniProt O94907); assay: small molecules binding DKK1 protein – biochemical, small-molecule microarray, 635 nm fluorescence scan, primary screen (AID 1106); details: higher = more signal;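 further: score merges emission near 667 nm with signal to noise over three replicate slides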
# [10] = test system: Inhibin beta A chain (activin A); assay: small molecules binding activin A – biochemical, small-molecule microarray, 635 nm fluorescence scan, primary screen (AID 1107); details: INHBA, higher = more signal;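 further: mouse activin A protein probed at 4.33 µg/mL on printed slides; score merges bound-protein fluorescence near 667 nm with spot signal-to-noise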
# Chain of Epidermal growth factor receptor (Homo sapiens) (P00533 whole entry, looked up): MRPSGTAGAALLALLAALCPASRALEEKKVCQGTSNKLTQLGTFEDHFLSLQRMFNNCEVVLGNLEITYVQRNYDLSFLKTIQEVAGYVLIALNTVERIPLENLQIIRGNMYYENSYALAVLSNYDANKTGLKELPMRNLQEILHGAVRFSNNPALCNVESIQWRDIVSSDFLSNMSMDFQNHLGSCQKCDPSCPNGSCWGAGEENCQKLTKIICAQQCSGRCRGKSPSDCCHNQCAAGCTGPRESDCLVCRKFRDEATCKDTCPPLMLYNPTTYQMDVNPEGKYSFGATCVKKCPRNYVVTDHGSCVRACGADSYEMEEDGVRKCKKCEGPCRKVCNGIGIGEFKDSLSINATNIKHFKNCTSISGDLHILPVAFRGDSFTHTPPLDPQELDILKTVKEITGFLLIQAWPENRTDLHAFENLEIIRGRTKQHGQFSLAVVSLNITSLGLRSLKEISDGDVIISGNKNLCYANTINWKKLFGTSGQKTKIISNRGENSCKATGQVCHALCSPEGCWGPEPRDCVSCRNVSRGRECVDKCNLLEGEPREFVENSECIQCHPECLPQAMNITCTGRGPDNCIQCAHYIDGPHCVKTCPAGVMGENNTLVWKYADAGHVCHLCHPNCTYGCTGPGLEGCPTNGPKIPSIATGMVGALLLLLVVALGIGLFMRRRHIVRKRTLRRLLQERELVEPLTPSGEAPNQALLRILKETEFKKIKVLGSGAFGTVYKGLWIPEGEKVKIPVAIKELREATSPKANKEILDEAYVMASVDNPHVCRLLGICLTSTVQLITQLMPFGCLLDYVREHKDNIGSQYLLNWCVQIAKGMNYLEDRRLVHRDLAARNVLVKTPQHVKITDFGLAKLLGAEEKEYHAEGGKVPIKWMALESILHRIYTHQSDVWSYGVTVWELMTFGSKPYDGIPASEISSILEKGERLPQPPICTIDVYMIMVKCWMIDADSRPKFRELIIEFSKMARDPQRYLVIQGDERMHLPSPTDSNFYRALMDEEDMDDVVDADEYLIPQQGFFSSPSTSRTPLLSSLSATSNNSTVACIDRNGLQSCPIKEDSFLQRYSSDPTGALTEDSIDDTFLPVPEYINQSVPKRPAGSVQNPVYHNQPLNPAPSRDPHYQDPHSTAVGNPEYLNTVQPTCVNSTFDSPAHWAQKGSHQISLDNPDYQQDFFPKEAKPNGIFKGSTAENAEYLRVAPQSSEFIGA
# Chain of Dickkopf-related protein 1 (Homo sapiens) (O94907 whole entry, looked up): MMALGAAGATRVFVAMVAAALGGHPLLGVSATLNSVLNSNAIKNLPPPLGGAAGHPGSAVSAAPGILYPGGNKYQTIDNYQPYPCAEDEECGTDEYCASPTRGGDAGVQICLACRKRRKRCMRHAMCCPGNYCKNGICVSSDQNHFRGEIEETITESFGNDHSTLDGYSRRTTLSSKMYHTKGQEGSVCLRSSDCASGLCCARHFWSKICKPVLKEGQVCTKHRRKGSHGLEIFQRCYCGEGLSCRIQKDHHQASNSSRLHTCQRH
# Chain of Fibroblast growth factor 10 (Homo sapiens) (O15520 whole entry, looked up): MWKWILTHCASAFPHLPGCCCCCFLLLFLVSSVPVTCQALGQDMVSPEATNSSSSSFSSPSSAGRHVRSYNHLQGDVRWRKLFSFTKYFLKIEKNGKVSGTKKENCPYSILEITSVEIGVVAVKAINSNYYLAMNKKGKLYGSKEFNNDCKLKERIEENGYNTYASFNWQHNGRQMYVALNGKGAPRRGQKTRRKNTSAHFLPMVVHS
# Chain of Follistatin-related protein 3 (Homo sapiens) (O95633 whole entry, looked up): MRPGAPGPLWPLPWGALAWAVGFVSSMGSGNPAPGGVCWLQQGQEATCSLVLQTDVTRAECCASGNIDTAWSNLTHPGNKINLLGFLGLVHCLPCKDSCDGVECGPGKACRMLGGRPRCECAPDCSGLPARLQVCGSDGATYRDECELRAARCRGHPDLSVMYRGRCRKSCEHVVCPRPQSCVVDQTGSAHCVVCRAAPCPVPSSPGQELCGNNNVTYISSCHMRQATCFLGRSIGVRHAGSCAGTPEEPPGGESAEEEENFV
Structure (SMILES),composite z-score [1],composite z-score [2],composite z-score [3],z-score [4],composite z-score [5],composite z-score [6],composite z-score [7],composite z-score [8],composite z-score [9],composite z-score [10]
C[N+](C)(C)CCCC[C@@H]1NC(=O)[C@@H]2C[C@H](C(=O)NCCCCCCNC(=O)CS)[C@H](c3cccc(OCCO)c3)N2C1=O,1.58,-0.209,0.111,-0.451 (inactive),0.0947,-0.755,-1.01,-0.0324,0.383,0.439
CC(c1ccccc1)C(O)C1C=CC2C(=O)N(Cc3ccccc3)C(=O)C2N1n1cnnc1 (stereo not given),0.424,0.492,0.675,-0.605 (inactive),0.691,0.29,0.153,0.369,-0.174,0.813
C=C[C@H](C)[C@H](OC(=O)Nc1ccc(OC)cc1)c1ccc(O)c2ccccc12,0.443,-0.26,0.242,-0.632 (inactive),0.111,-0.667,-0.587,0.0608,-0.0641,0.997
COCCOC(=O)N1C(=O)[C@@]2(c3cc(C#CCCO)ccc31)[C@H](C(=O)NC[C@H](O)c1ccccc1)[C@H]1C(=O)O[C@H](c3ccccc3)[C@H](c3ccccc3)N1[C@@H]2c1ccc(OCCO)cc1,1.24,0.112,0.169,-1.33 (inactive),0.901,1.3,0.887,1.26,0.512,0.585
CCCCCCCCCCC(O)C1C=CC2C(=O)N(c3ccccc3)C(=O)C2N1Nc1ccc([N+](=O)[O-])cc1 (stereo not given),1.34,-0.101,0.584,0.823 (inactive),0.668,1.29,0.352,1.01,0.0052,0.559
COc1ccc([Si](C)(C)[C@H]2[C@H](CC(=O)N3Cc4ccccc4C[C@H]3CO)O[C@@]3(C(=O)N(Cc4cccc(I)c4)c4ccccc43)[C@@H]2C)cc1,0.391,-0.29,-0.162,-1.73 (inactive),1.15,0.346,1.4,1.36,1.57,1.76
CC1CC/C=C\[C@H]2OC34C=CCN(Cn5nnc6ccccc65)C(=O)[C@H]3N(CCCO)C(=O)[C@@H]4C2C(=O)O1 (stereo not given in full),1.14,-0.12,0.763,-0.538 (inactive),-1.04,-1.31,-0.991,-0.97,-1.6,0.767
C=CCN1C(=O)[C@@]2(O[C@@H](CCO)[C@H]([Si](C)(C)c3ccc(OC)cc3)[C@H]2C)c2cc(NC(C)=O)ccc21,0.463,-0.155,-0.255,-1.17 (inactive),1.08,1.16,0.363,1.44,1.29,0.314
COC(=O)[C@@]1(Cc2ccc(F)cc2)[C@H]2c3cc(C(=O)N(C)C)n(Cc4ccccn4)c3C[C@H]2CN1C(=O)c1ccccc1,1.19,1.37,1.14,-2.82 (inactive),0.214,1.08,0.328,0.706,0.116,1.24
C=C(CCCC)C(=O)CC[C@H](OC(=O)c1ccccc1-c1ccccc1C(=O)O)c1ccc(CO)o1,1.15,-0.28,-0.635,0.144 (inactive),1.51,1.1,0.264,1.2,1.02,0.64
C#C[C@H](O[Si](C#CCCCCCC)(C(C)C)C(C)C)c1ccccc1,-0.369,-0.109,-0.132,-0.22 (inactive),-0.0831,0.173,-0.33,-0.215,-0.169,0.168
CCOC1=C2C(c3ccc(C)cc3)N(S(=O)(=O)c3ccc(C)cc3)CC2n2c(=O)n(-c3ccccc3)c(=O)n2C1 (stereo not given),0.818,0.579,0.5,-0.0374 (inactive),1.04,1.29,0.559,1.26,0.424,0.329
CO[C@H]1O[C@H](CO)[C@@H](OC(=O)Nc2cccc(F)c2)[C@H](OC(=O)Nc2ccccc2-c2ccccc2)[C@@H]1OC(=O)Nc1ccccc1-c1ccccc1,1.13,0.568,0.74,1.54 (inactive),1.17,0.673,0.407,1.11,0.198,0.434
CCOC(=O)C[C@H]1[C@H](OC(=O)c2cc3ccccc3oc2=O)[C@@H](NC(=O)c2ccc3ccccc3c2)c2cc(OCCCO)ccc2N1C(=O)c1ccccc1,1.38,-0.151,-0.413,-1.28 (inactive),1.41,0.939,0.348,0.906,0.486,0.447
COCCOC(=O)N1C(=O)[C@@]2(c3ccccc31)[C@H](C(=O)N1CCCCCCC1)[C@H]1C(=O)O[C@H](c3ccccc3)[C@H](c3ccccc3)N1[C@@H]2c1ccccc1OCCO,1.72,2.76,1.66,-0.0563 (inactive),1.09,1.29,1,1.52,1.5,2.02
CC(C)C(=C=CC[C@H](O)c1ccccc1OCCO)CCO,0.0112,0.292,-0.0417,0.232 (inactive),0.0544,-0.144,-0.585,-0.449,-0.679,0.913
CC1CC/C=C\[C@H]2OC34C=CCN(CCN5CCOCC5)C(=O)[C@H]3N(CCCCCO)C(=O)[C@@H]4C2C(=O)O1 (stereo not given in full),-0.31,-0.605,-0.824,-0.282 (inactive),-0.352,-0.444,-0.559,-0.507,-0.0732,1.01
CCOC(=O)C[C@H]1[C@H](OC(=O)c2ccccc2-c2ccccc2)[C@@H](NC(=O)c2ccc(-c3ccccc3)cc2)c2cc(OCCCO)ccc2N1C(=O)c1ccccc1,0.154,0.319,-0.181,0.119 (inactive),0.888,0.425,0.31,0.645,0.531,-0.0094
C=CCC(OC(C)=O)[C@@H]1[C@@H](N(Cc2ccc(-c3ccccc3)cc2)C(=O)c2ccc(C)cc2)c2cc(OCCCO)ccc2N1C(=O)Cc1ccc(OC)cc1 (stereo not given in full),1.36,-0.0745,-0.216,-1.03 (inactive),0.191,-0.159,0.0485,0.0762,0.22,1.23
COc1ccc([Si](C)(C)[C@@H]2[C@@H](CC(=O)N3Cc4ccccc4C[C@H]3CO)O[C@]3(C(=O)N(Cc4cccc(N5C(=O)COc6ccccc65)c4)c4ccccc43)[C@H]2C)cc1,0.321,0.542,-0.602,-1.82 (inactive),0.904,0.901,0.925,1.13,1.01,0.729
NC(=O)[C@@]1(CCS(=O)(=O)c2ccccc2)N=C(c2ccc(OCCCO)cc2)O[C@H]1c1ccccc1,1.28,0.518,0.7,-0.675 (inactive),1.08,0.953,-0.151,-0.437,0.015,0.564
C=C(C)[C@@H]1CC=C(C(O)C2C=CC3C(=O)N(Cc4ccccc4)C(=O)C3N2n2cnnc2)CC1 (stereo not given in full),0.827,0.546,1.11,-0.925 (inactive),-0.394,-0.724,-0.608,-0.739,-0.665,1.34
CO[C@H]1O[C@H](CO)[C@@H](OC(=O)Nc2ccc(C(F)(F)F)cc2)[C@H](OC(=O)Nc2ccccc2)[C@@H]1OC(=O)Nc1ccccc1,1.02,-0.442,0.144,-0.577 (inactive),1.07,1.23,0.74,0.743,0.295,0.378
